Screening data (PubChem)
FEN1 inh-1 – blocks human flap endonuclease 1; Recombinant FEN1 flap cleavage, fluorescence, 15 min; AID 588795; hit rate 0.35% among 390,000; Potency, µM (doses to about 114 µM), for the others: at the top dose activity change, negative = inhibition, actives largely listed as inhibitors; also: % is scaled to controls: 0 for no effect and ±100 for the full control effect; nearly all actives have a fitted effect of over 65% in size
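FEN1 at 10 nM, compound pretreatment for 15 min (room temperature), 50 nM final substrate to initiate; endpoint reads at 0 and 15 min; DMSO-only plates used as vehicle background.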
WRN helicase inh-1 – WRN helicase (human) inhibition. Q14191. WRN helicase unwinding, fluorescent forked duplex, kinetic. Potency, µM (highest dose often 114 µM), inactives show top-dose activity change, negative = inhibition, usual class: inhibitors. hit rate 0.46% among 360,000; also: % is scaled to controls: 0 for no effect and ±100 for the full control effect; nearly all actives have a fitted effect of over 55% in size
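Kinetic red-fluorescence monitoring (525/598 nm) tracks WRN helicase activity after 100 nM fluorophore-quencher forked duplex and 2 mM ATP are added to 20 nM enzyme pretreated 15 min at room temperature with compound.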
Pol eta inh-1 – DNA polymerase eta (human) inhibition; recombinant Pol eta, fluorescent DNA replication assay; Potency, µM (top dose mostly 114 µM), for inactives: at the highest dose activity change, negative = inhibition, actives largely listed as inhibitors; hit rate 1.2% among 390,000; also: % is scaled to controls: 0 for no effect and ±100 for the full control effect
Target sequence (Q9Y253 whole entry, looked up): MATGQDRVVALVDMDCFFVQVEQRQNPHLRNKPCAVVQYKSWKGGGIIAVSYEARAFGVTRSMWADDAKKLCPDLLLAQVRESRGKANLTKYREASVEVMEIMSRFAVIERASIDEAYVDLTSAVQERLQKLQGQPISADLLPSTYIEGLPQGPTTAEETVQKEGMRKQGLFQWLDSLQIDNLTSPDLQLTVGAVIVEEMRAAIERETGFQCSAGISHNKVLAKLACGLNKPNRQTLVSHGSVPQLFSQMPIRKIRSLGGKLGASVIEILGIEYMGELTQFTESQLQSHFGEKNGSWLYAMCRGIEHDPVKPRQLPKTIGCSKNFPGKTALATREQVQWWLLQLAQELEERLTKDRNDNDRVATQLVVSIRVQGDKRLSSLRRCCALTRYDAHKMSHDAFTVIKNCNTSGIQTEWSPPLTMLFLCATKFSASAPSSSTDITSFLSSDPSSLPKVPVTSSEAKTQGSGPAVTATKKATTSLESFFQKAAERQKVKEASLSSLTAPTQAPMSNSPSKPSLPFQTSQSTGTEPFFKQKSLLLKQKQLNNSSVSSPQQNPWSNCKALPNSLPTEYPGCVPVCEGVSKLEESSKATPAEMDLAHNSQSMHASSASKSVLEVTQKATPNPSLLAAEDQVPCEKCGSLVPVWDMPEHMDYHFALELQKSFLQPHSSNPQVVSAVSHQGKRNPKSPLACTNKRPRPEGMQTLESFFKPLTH
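Pol eta (10 nM) was preincubated with compounds for 15 min at room temperature, after which fluorescent replication substrate (50 nM final) was added to start the reaction. Fluorescence was read kinetically at 0 and 10 min.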
Pol iota inh – DNA polymerase iota (human) inhibition | Q9UNA4 | Pol iota fluorescent replication assay, 10 min | Potency, µM (doses to about 115 µM), for the others: at the top dose activity, negative = inhibition, hits mostly inhibitors | hit rate 1% among 390,000 | AID 588590
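Fluorescent replication assay read twice, at 0 min and 10 min after adding 50 nM (final) substrate. Enzyme (10 nM) and compounds were first incubated 15 min at room temperature; enzyme-free buffer wells were negative controls.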
Pol kappa inh-1 – blocks human DNA polymerase kappa activity; purified Pol kappa, fluorescent DNA synthesis assay, 10 min; AID 588579; Potency, µM (highest dose often 107 µM), for inactives: at the top dose activity, negative = inhibition, hits mostly inhibitors; Q9UBT6; hit rate 0.53% among 400,000; also: % is scaled to controls: 0 for no effect and ±100 for the full control effect
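Enzyme at 10 nM met test compounds for 15 min at room temperature. Substrate addition (50 nM final) began the reaction, which was monitored by fluorescence at 0 and 10 min.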
POLB inh – blocks human DNA polymerase beta activity; P06746; Pol beta primer extension/strand displacement, fluorescence kinetic; Potency, µM (highest dose often 114 µM), for inactives: top-dose activity change, negative = inhibition, hits mostly inhibitors; hit rate 1.3% among 340,000; AID 485314; also: % is scaled to controls: 0 for no effect and ±100 for the full control effect
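Reaction started by 50 nM substrate onto compound-treated Pol beta (10 nM, 15 min preincubation, room temperature); plates read at 0 min and 10 min. Normalized concentration-effect data fitted by four-parameter Hill equation.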
Pol kappa inh-2 – confirmation of human DNA polymerase kappa inhibitors; shares compounds with Pol eta inh-1; purified Pol-kappa, fluorescent strand-displacement substrate; Potency, µM, hits mostly inhibitors; hit rate 76% among 920
Pol eta inh-2 – confirmation of human DNA polymerase eta inhibitors | AID 720502 | Potency, µM, actives largely listed as inhibitors | hit rate 64% among 2,600 | shares compounds with Pol eta inh-1 | Pol eta primer extension, TAMRA/BHQ fluorescence, 10 min
FEN1 inh-2 – FEN1 inhibition, cherry-pick retest | FEN1 flap cleavage, TAMRA/BHQ2 fluorogenic DNA substrate | hit rate 79% among 880 | Potency, µM, actives largely listed as inhibitors | AID 720498 | shares compounds with FEN1 inh-1; also: nearly all actives have a fitted effect of over 60% in size
WRN helicase inh-2 – WRN helicase inhibition, cherry-pick retest | hit rate 63% among 610 | shares compounds with WRN helicase inh-1 | Potency, µM (doses to about 57.1 µM), inactives show at the highest dose activity, negative = inhibition, usual class: inhibitors | WRN helicase DNA unwinding, fluorescence kinetic; also: nearly all actives have a fitted effect of over 65% in size
TO displacement – binds DNA, flagged in WRN inhibitor counterscreen. shares compounds with WRN helicase inh-1. thiazole orange DNA binding displacement, fluorescence. Potency, µM (series often up to 57.1 µM), inactives show at the top dose activity change, negative = inhibition, actives largely listed as inhibitors. hit rate 10% among 610. AID 720499;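 also: drop in dye fluorescence marks compound binding to DNA; % is scaled to controls: 0 for no effect and ±100 for the full control effect; nearly all actives have a fitted effect of over 60% in size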
BLM helicase inh – BLM helicase inhibition, WRN selectivity check. shares compounds with WRN helicase inh-1. Potency, µM (top dose mostly 57.1 µM), for the others: at the highest dose activity change, negative = inhibition, most hits filed as inhibitors. AID 720503. Recombinant BLM helicase DNA unwinding, red fluorescence. hit rate 60% among 610; also: nearly all actives have a fitted effect of over 60% in size
* = called active by the depositor; [ ] = another dose, or the depositor's remark. Most compounds without a hit are left out; they make up all but 2.4% or so of the library. Calls follow the shape of the dose curve; as a rule, active = well fitted curve in the direction sought with a large enough effect; inconclusive = small, poorly fitted or top-dose-only effect, or another doubt; inactive = no such curve, though single readings can be large; an effect the other way counts as inactive or inconclusive. Potency is read from the fitted curve at half-maximal effect.

Screening Cc1ccc2c(c1)C(=O)[C@@]1(O)CCN(c3ccccc3)C1=N2 returned Pol kappa inh-1 -4.1%[19.4 µM].
For O=C(O)CCCNc1cc(N2CCN(C3CCCCC3)CC2)c2noc3c2c1C(=O)c1ccccc1-3 the results were FEN1 inh-1 inconclusive, Pol eta inh-1 2.7%, Pol iota inh inconclusive, Pol kappa inh-1 inconclusive, POLB inh 20µM*, Pol eta inh-2 inconclusive, FEN1 inh-2 inconclusive, WRN helicase inh-2 6.81µM*, TO displacement 422.2% and BLM helicase inh 6.07µM*.
`O=C(O)CCCN1C(=O)/C(=C\c2ccco2)SC1=S` gave FEN1 inh-1 31.6µM*, WRN helicase inh-1 inconclusive, Pol eta inh-1 20µM*, Pol iota inh 7.08µM*, Pol kappa inh-1 11.2µM*, POLB inh 20µM*, Pol kappa inh-2 42.3*, Pol eta inh-2 47.8*, WRN helicase inh-2 inconclusive, TO displacement -8.2% and BLM helicase inh inconclusive.
`O=C(NC(=S)Nc1ccccc1Cl)c1ccco1` gave FEN1 inh-1 -4.0%, WRN helicase inh-1 -7.6%, Pol eta inh-1 2.8%, Pol iota inh 20.0%, Pol kappa inh-1 -24.3% and POLB inh -2.6%.
For COc1cc(/C=C2/C(=O)c3cccc([N+](=O)[O-])c3C2=O)c(Br)cc1O the results were FEN1 inh-1 inconclusive, WRN helicase inh-1 4.23µM*, Pol eta inh-1 25.1µM*, Pol iota inh 25.1µM*, Pol kappa inh-1 -28.1%, POLB inh 39.8µM*, Pol eta inh-2 47.8*, WRN helicase inh-2 inconclusive, TO displacement inconclusive and BLM helicase inh inconclusive.
O=C(NCc1ccccc1)C(c1ccc(-c2ccccc2)cc1)N1CCN(C(=O)C2CCCO2)CC1 (centres undefined) was read as WRN helicase inh-1 4.9%.
Screening O=C(O)COc1ccccc1/C=C1\SC(=S)N(NC(=O)c2ccccc2O)C1=O returned FEN1 inh-1 inconclusive, WRN helicase inh-1 inconclusive, Pol eta inh-1 31.6µM*, Pol iota inh 7.08µM*, Pol kappa inh-1 31.6µM*, Pol kappa inh-2 7.52*, Pol eta inh-2 inconclusive, WRN helicase inh-2 inconclusive, TO displacement -8.8% and BLM helicase inh -22.9%.
`Cc1ccc(-c2ccc(/C=C3\C(=O)ON=C3c3ccccc3)o2)c([N+](=O)[O-])c1` gave FEN1 inh-1 -12.8%, WRN helicase inh-1 39.8µM*, Pol eta inh-1 28.2µM*, Pol iota inh 31.6µM*, Pol kappa inh-1 -36.2%, POLB inh 29.4%, Pol kappa inh-2 inconclusive, Pol eta inh-2 84.9*, WRN helicase inh-2 21.5µM*, TO displacement inconclusive and BLM helicase inh 21.5µM*.
Screening CCn1nc(-c2ccccc2)c(-c2ccccc2)c(C(=O)Nc2ccc(NC(C)=O)cc2)c1=O returned FEN1 inh-1 -4.1%, Pol eta inh-1 -20.5%, Pol iota inh 21.5%, Pol kappa inh-1 1.0% and POLB inh -20.8%.
`CCN(CC)c1ccc(/C=C2/C(=O)c3ccc(C(=O)O)cc3C2=O)cc1` gave FEN1 inh-1 inconclusive, WRN helicase inh-1 35.5µM*, Pol eta inh-1 3.55µM*, Pol iota inh 17.8µM*, Pol kappa inh-1 79.4µM*, POLB inh inconclusive, Pol kappa inh-2 7.52*, Pol eta inh-2 37.9*, WRN helicase inh-2 24.1µM*, TO displacement 96.1% and BLM helicase inh inconclusive.
`CCOC(=O)c1ccccc1NC(=O)CN(c1ccccc1OC)S(=O)(=O)c1ccc(C)cc1` gave FEN1 inh-1 7.7%, Pol eta inh-1 -12.7%, Pol iota inh 4.5%, Pol kappa inh-1 -0.8%[60.1 µM] and POLB inh -16.2%.
`CCCNC(=O)Cn1c(=O)cc(C)c2c(C)nn(-c3cccc(F)c3)c21` gave FEN1 inh-1 11.8%, Pol eta inh-1 -4.9%, Pol iota inh -4.2%, Pol kappa inh-1 -14.6%[60.1 µM] and POLB inh -0.7%.
`O=C(ONc1ccc(N=NC(=O)c2ccccc2O)cc1)c1ccccc1` gave FEN1 inh-1 1.9%, WRN helicase inh-1 inconclusive, Pol eta inh-1 50.1µM*, Pol iota inh 7.9%, Pol kappa inh-1 -6.7%, POLB inh 9.3%, Pol eta inh-2 inconclusive, WRN helicase inh-2 21.5µM*, TO displacement 27.1µM* and BLM helicase inh 13.6µM*.
`COc1cccc(NC(=O)CCCn2nc(C)c3c(C)n(-c4ccccc4)nc3c2=O)c1` gave FEN1 inh-1 3.1%, WRN helicase inh-1 0.7%, Pol eta inh-1 -18.0%, Pol iota inh 3.1%, Pol kappa inh-1 -11.6% and POLB inh 2.4%.
Screening CCOc1ccc(CNC(=O)CSc2nnc(C)c3c(C)n(-c4ccc(Cl)cc4)nc23)cc1 returned FEN1 inh-1 4.3%, Pol eta inh-1 -11.9%, Pol iota inh 40.1%, Pol kappa inh-1 4.5% and POLB inh 12.2%.
`Nc1ccc(S(=O)(=O)c2cc(O)c3ccccc3c2O)cc1` gave FEN1 inh-1 inconclusive, WRN helicase inh-1 28.2µM*, Pol eta inh-1 39.8µM*, Pol iota inh inconclusive, Pol kappa inh-1 -16.5%, Pol kappa inh-2 84.4*, Pol eta inh-2 inconclusive, WRN helicase inh-2 24.1µM*, TO displacement 24.1µM* and BLM helicase inh 21.5µM*.
